Screening results from PubChem BioAssay.
TGFb SMAD3 inh: TGF-b pathway inhibition; HepG2 CAGA-GFP TGF-b/SMAD3 reporter, GFP fluorescence, 18 h; TGF-beta stimulated, 500 pg/mL final; Potency, µM (doses to about 46.1 µM), inactives show at the highest dose activity, negative = inhibition, most hits filed as inhibitors; actives 1.2% (n = 410,000); AID 588855; note: potency is the fitted concentration of half-maximal effect; % is set by controls: 0 for no effect and ±100 for the full control effect; nearly all actives have a fitted effect of over 65% in size
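Inhibition was scored as loss of TGF-beta-induced (500 pg/mL final, 18 hours, 37 degrees C) GFP in HEPG2 cells carrying a CAGA-GFP reporter, in DMEM with 1% FBS. Well GFP was summed per cell; Activity was normalised to unstimulated and stimulated DMSO wells, then concentration-response fitting.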
IL-1B inflam inh: inflammasome signaling inhibition, IL-1 beta readout; THP-1 LPS/ATP IL-1B secretion, AlphaLISA, 16 h; hits give low values; activity change, % at 57.5 µM; actives 4.7% (n = 360,000); AID 743279; in the data active = activity change below about -50%; inconclusive = mostly about -30% to -49%; note: % is set by controls: 0 for no effect and ±100 for the full control effect
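Secreted IL-1B measured by AlphaLISA bead assay after 16 h compound exposure of THP-1 cells; compounds (final up to 57.5 uM) added 1 h before LPS (250 ng/mL) and ATP (1.25 mM) stimulation; lower signal means less secretion.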
HepG2 tox: kills HepG2 cells in TGF-b inhibitor counter-screen; HepG2 CAGA-GFP viability, ATP luminescence, 18 h; Potency, µM (top dose mostly 46.1 µM), inactives show top-dose activity change, negative = cytotoxicity, usual class: cytotoxic; actives 0.76% (n = 410,000); AID 588856; note: potency is the fitted concentration of half-maximal effect
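CellTiter-Glo luminescence gave cytotoxicity after 18 hours at 37 degrees C. The cells were HepG2 CAGA-GFP in 1% FBS DMEM, stimulated with 500 pg/mL TGF-beta after compound addition. %Activity was normalised to no-cell wells (complete cell-killing) and DMSO (no toxicity), and curves were fitted and classified.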
DT40 TDP1 no CPT: qHTS for Inhibitors of human tyrosyl-DNA phosphodiesterase 1 (TDP1): qHTS in cells in absence of CPT; DT40 Tdp1-/- hTDP1 cells, no CPT, ATP luminescence, 48 h; Potency, µM (series often up to 46.2 µM), without a hit: top-dose activity change, negative = growth inhibition, most hits filed as inhibitors; AID 686978, 2013; actives 15% (n = 420,000); note: potency is the fitted concentration of half-maximal effect; % is set by controls: 0 for no effect and ±100 for the full control effect; nearly all actives have a fitted effect of over 55% in size
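Luminescent ATP content (CellTiter-Glo) served as the growth readout. Knockout chicken DT40 cells expressing human TDP1 were exposed to compounds without camptothecin for a minimum 48 hr at 37 °C.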
DT40 TDP1 CPT: growth inhibition of DT40 Tdp1-/-;hTDP1 cells with camptothecin (screen for TDP1 inhibitors). Potency, µM (titrated, usually from 46.2 µM), without a hit: at the highest dose activity change, negative = growth inhibition, most hits filed as inhibitors. actives 12% (n = 420,000). AID 686979. chicken DT40 Tdp1-/-;hTDP1 cells + 20 nM CPT, ATP luminescence, 48 h; note: potency is the fitted concentration of half-maximal effect; % is set by controls: 0 for no effect and ±100 for the full control effect; nearly all actives have a fitted effect of over 55% in size
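Chicken DT40 Tdp1-/- cells stably complemented with human TDP1 were seeded at 400 cells/well in medium containing 20 nM camptothecin, exposed to pin-transferred compounds, and grown at 37 °C for at least 48 hr. Viability was read as ATP luminescence.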
TDP1 inh: inhibitors of human tyrosyl-DNA phosphodiesterase TDP1; recombinant TDP1, AlphaScreen DNA substrate cleavage; Q9NUW8; AID 485290; Potency, µM (highest dose often 130 µM), for the others: top-dose activity change, negative = inhibition, most hits filed as inhibitors; actives 0.28% (n = 350,000); note: potency is the fitted concentration of half-maximal effect; % is set by controls: 0 for no effect and ±100 for the full control effect; nearly all actives have a fitted effect of over 40% in size
Target sequence (Q9NUW8 whole entry, looked up): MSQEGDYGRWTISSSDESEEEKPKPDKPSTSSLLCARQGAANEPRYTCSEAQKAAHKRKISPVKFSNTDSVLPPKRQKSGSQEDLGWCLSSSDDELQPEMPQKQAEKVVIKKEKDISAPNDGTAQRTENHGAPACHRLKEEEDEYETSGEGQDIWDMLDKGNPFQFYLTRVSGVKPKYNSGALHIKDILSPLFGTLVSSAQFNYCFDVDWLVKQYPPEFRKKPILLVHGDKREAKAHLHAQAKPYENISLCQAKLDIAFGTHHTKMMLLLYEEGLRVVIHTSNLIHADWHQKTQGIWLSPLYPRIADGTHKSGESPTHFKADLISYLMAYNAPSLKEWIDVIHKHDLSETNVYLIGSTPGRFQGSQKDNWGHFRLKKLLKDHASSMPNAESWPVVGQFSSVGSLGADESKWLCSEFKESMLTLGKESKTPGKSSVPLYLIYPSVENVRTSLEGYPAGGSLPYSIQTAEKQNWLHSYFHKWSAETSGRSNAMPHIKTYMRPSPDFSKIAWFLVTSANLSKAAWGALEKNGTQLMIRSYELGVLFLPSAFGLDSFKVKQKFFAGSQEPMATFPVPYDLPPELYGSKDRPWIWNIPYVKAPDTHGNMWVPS
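Compounds were preincubated with Tdp1 (1 nM final) for 15 min at room temperature before substrate (15 nM final) started a 5 min reaction; beads (10 ug/ml final) were then added for 10 min before AlphaScreen detection.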
An asterisk follows results filed as active; ? = inconclusive; . = no result shown; ! = not confirmed by another sample. Most compounds without a hit are left out; they make up all but 19% or so of the library. Unless noted, calls come from the whole dose curve; as a rule, active = well fitted curve in the direction sought with a large enough effect; inconclusive = small, poorly fitted or top-dose-only effect, or another doubt; inactive = no such curve, though single readings can be large; an effect the other way counts as inactive or inconclusive.

SMILES	TGFb SMAD3 inh	IL-1B inflam inh	HepG2 tox	DT40 TDP1 no CPT	DT40 TDP1 CPT	TDP1 inh
Cc1cc(C)c(C#N)c(SCc2ccc([N+](=O)[O-])cc2)n1	-3%	-10	13%	23%	1%	2%
CCOc1ccc(C(=O)c2cn(Cc3ccccc3OC)c3cc4c(cc3c2=O)OCCO4)cc1	-3%	.	-25%	15µM*	?	2%
CC(C)Oc1cccc(C(=O)C2CCCN(Cc3cccn3-c3ccccn3)C2)c1 (stereo not given)	?	-92*	-29%	?	?	5%
OCC(O)C(O)[C@H](O[C@H]1OC(CO)C(O)C(O)C1O)[C@H](O)CO (stereo not given in full)	.	.	.	3%	-3%	4%
OCCNCCCOc1ccc(Cl)cc1Br	12%	-11	-62%	29µM*	?	6%
Cc1ccc(C)c(-c2ccc(=O)n(Cc3ccc(F)cc3Cl)n2)c1	13µM*	-75*	-21%	?	18µM*!	-7%
O=C(c1cccc(F)c1)N1CCN(C(=O)c2cc(-c3ccc(Cl)cc3Cl)on2)CC1	?	.	-38%	18µM*	?	7%
O=C(CCN1C(=O)/C(=C/c2ccccc2)SC1=S)Nc1ccccn1	-1%	11	3%	-13%	-14%	9%
Cc1ccc(NC(=O)C2CCCN(S(=O)(=O)c3cccc4cccnc34)C2)cc1 (stereo not given)	?	25	4%	21µM*	?	5%
O=C1[C@@H]2Cc3c([nH]c4ccccc34)C(c3ccccc3)N2C(=O)CN1C1CCN(Cc2ccccc2)CC1 (stereo not given in full)	?	-66*	-125%	16µM*	16µM*	.
COc1ccc(CCNC(=S)Nc2cccc(C)c2)cc1	-4%	1	-26%	16µM*	?	-2%
Cc1ccc(NC(=O)c2oc3ccc(S(=O)(=O)N4CCCCCC4)cc3c2C)cc1Cl	17%	.	-2%	-7%	-12%	13%
Cc1ccc(S(=O)(=O)N2CCOC23CCN(C(=O)c2ccc(Cl)cc2Cl)CC3)cc1	?	?	-34%	21µM*	?	1%
CN(C)S(=O)(=O)Nc1cccc(NC(=O)CC23CC4CC(CC(C4)C2)C3)c1	-11%	-73*	-9%	-24%	-26%	.
CC(C)NC(=O)c1ccc(COc2cc(Cl)ccc2Cl)o1	-6%	-62*	-14%	21µM*	-30%	.
CC(Sc1nc2ccccc2s1)C(=O)Nc1ccc2c(c1)OCO2 (stereo not given)	9%	28	21%	-25%	11%	3%
Cc1ccn2c(=O)c(C(=O)NC3CCCCC3C)c(O)nc2c1 (stereo not given)	23%	18	-2%	?	16µM*	2%
Cc1ccc(S(=O)(=O)NNC(=O)c2ccc(F)cc2)cc1	?	18	-43%	-4%	1%	2%
CCc1nc(Nc2ccccc2O)c2oc3ccccc3c2n1	5%	0	4%	-23%	-1%	.
Cc1ccc(-c2cn(-c3ccc(Cl)cc3)c(S(=O)(=O)CC(=O)Nc3ccccc3)n2)cc1	?	.	-32%	?	26µM*	15%
Cc1ccc2nc(-c3ccc(NS(=O)(=O)c4c(C)n(C)c(=O)n(C)c4=O)cc3)sc2c1	?	-19	-30%	?	?	.
O=C(NCCc1c[nH]c2ccccc12)C(=O)NCC(c1cccnc1)N1CCN(c2ccccc2)CC1 (stereo not given)	-23%	32	-19%	16µM*	18µM*	-4%
Cc1nc(C)n(CC(=O)NCC2Cc3cc(-c4ccsc4)cc(Cl)c3O2)n1 (stereo not given)	.	.	.	?	0%	.
OC(COc1ccc2c(c1)CCC2)CN1CCN(c2ccccc2F)CC1 (stereo not given)	?	-53*	-39%	-9%	-10%	-2%
O=C(NC1CCCCC1)C(c1ccccc1)N(Cc1ccc2c(c1)OCO2)C(=O)c1cnsn1 (stereo not given)	-1%	-61*	-3%	?	21µM*	7%
SMILES	TGFb SMAD3 inh	IL-1B inflam inh	HepG2 tox	DT40 TDP1 no CPT	DT40 TDP1 CPT	TDP1 inh
CCCC(=O)OC/C(O)=C(\C#N)c1nc2ccccc2[nH]1	-12%	-105*	-7%	?	-14%	5%
CCN1C(=O)N(c2ccc(C(C)=O)cc2)S(=O)(=O)c2ccccc21	?	1	-6%	?	-13%	-2%
COc1ccccc1/C=N/NC(=O)c1cccc(NC(=O)c2ccccc2Cl)c1	0%	-9	-19%	-1%	10%	1%
COc1ccc(CCNC/C=C/c2ccccc2)cc1	0%	-68*	-43%	?	?	.
COc1cccc(OC)c1C(=O)Nc1ccc(N2CCN(C(=O)c3cccs3)CC2)cc1	-6%	0	-24%	?	-23%	6%
CC1CC(C)CN(C(=O)COC(=O)/C=C/c2ccco2)C1 (stereo not given)	-8%	3	-8%	-8%	1%	22µM*
COc1cc(NC(=O)c2ccccc2)c(OC)cc1NC(=O)CN1CCCCC1	6%	?	-33%	20µM*	?	2%
O=C(CSc1nccn1C1CCCC1)Nc1ccc(C(F)(F)F)cc1	-25%	.	-42%	?	?	1%
C=CCNC(=O)c1ccc2c3n(nc2c1)-c1ccccc1CO3	?	6	-52%	23µM*	15µM*	4%
Cc1nn(-c2ccc([N+](=O)[O-])cc2)c2c1C(c1cccc(Br)c1)N1C(=N2)C(=O)Nc2ccccc21 (stereo not given)	?	3	-1%	3.3µM*	2.6µM*	3%
